This note sets out measurements from PubChem BioAssay AID1345082 (National Center for Advancing Translational Sciences (NCATS), 2018).

In all, about 94,000 compounds went through this assay and about 4,000 (4.3%) were called active. About 29% were inconclusive and are not listed. Calls follow the shape of the dose curve; as a rule, active = well fitted inhibition curve with a large enough effect; inconclusive = small, poorly fitted or top-dose-only effect; inactive = no such curve, though single readings can be large or run the other way. The entries come from a sample that favours actives as a whole. Entries that show only a call come without a potency.
Potency is read from the fitted curve at half-maximal effect.

This assay is described as follows: Cytotoxic Profiling in NIH 3T3 Cell Line of Diverse Libraries Using Quantitative High-Throughput Screening. Also: nearly all actives have a fitted effect of over 55% in size. The following applies: NIH 3T3 viability, CellTiter-Glo ATP luminescence, 48-72 h; series mostly up to 96.7 µM. The method, boiled down:
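Cells were seeded at 400 per well, treated with pin-transferred compound, and kept 48 or 72 hr at 37 °C before CellTiter-Glo addition and luminescence imaging of cellular ATP.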
Background: Cellular ATP, detected with luciferase, serves as a proxy for viable cell number.
Turning to `COc1ccc(Cn2c(C3CCN(C(=O)Cc4ccsc4)CC3)n[nH]c2=O)cc1`, the Potency entry is “inactive”.
The result for `COc1ccc(CNC(=O)NCC2Cn3cccc3CN2C)cc1` (stereo not given) reads “inactive”.
Take `COCCn1c(C)cc(C(=O)N2CCCCCCNC(=O)CC2)c1C`: the Potency entry was “inactive”.
The result for `COc1ccc(CN2C(=O)CO[C@H]3CN(C(=O)C4CC4)C[C@H]32)cc1` reads “inactive”.
Take `CCN1C(=O)C2CC3(CCN(C(=O)c4cc5ccccc5[nH]4)CC3)CN2C1=O` (stereo not given): the Potency entry was “inactive”.
The result for `CCc1noc(-c2ccn3c(CNC(=O)c4ccco4)nnc3c2)n1` reads “inactive”; that for `Fc1cccc(-c2ncc[nH]2)c1`, “inactive”; that for `COc1cc(NC(=O)c2cc3c(N4CCSCC4)nc(C)cn3n2)cc(OC)c1`, “inactive”.
In the case of `CC(=O)N1CCC(NC[C@@H]2C=C(C)[C@H](Cc3nc4ccccc4n3C)C[C@H]2C(C)C)CC1`, the Potency entry is “inactive”.
Under `COc1ccc([S+](=O)([O-])c2nnn3c2nc(NC2CCCC2)c2ccccc23)cc1` stands “inactive”; under `Cc1noc(-c2cccc(OC3CN(C(=O)CN4C(=O)CCC4=O)C3)c2)n1`, “inactive”; under `O=C([C@@H]1C[C@H](F)CN1C(=O)Cc1ccccc1Cl)N1CCCCC1`, “inactive”.
Regarding `O=C(NC1CC1)c1cc2n(n1)CCN(C(=O)c1ccc3n[nH]nc3c1)C2`, the Potency entry was “inactive”.
The result for `CC(C)c1nc2c(c(-c3ccc(Cl)cc3)n1)CN(C(=O)c1ccccc1)CC2` reads “inactive”; that for `O=C(NCc1ccccc1)c1ccc2nc(-c3ccnc(Cl)c3)oc2c1`, “inactive”; that for `COc1ccc(CNC(=O)c2noc(-c3ccc(F)cc3)n2)cc1`, “inactive”.
Turning to `CC(C)(C)NC(=O)N1CCCC(c2nc(CCOCC3CCOCC3)no2)C1` (stereo not given), the Potency entry is “inactive”.
As to `COc1ccc(CNC(=O)CC[C@@H]2CNC(=O)[C@@H]3C[C@H](NC(=O)NC(C)C)CN23)cc1`, the Potency entry was “inactive”.
The result for `COc1cc(SC)ccc1C(=O)N[C@@H]1C=C(C(=O)N[C@@H](Cc2cccs2)C(N)=O)C[C@@H](O)[C@@H]1O` reads “inactive”; that for `CCCN(CC1CCOC1)C(=O)Nc1ccccc1C(F)(F)F` (stereo not given), “inactive”.
The result for `CCOCCNC(=O)C1CCCCN1Cc1ccc(-c2cc(F)ccc2OC)cc1` (stereo not given) reads 39.8 µM (active).
The result for `COc1ccc(C(=O)NC[C@@H]2C=C(C)[C@H](Cc3nnc(-c4cncn4C)o3)C[C@H]2C(C)C)cc1` reads 25.1 µM (active); that for `O=C(N[C@H]1CCOC[C@H]1C1CCOCC1)c1scc2c1OCCO2`, “inactive”; that for `COc1ccc(CCc2nc(NC(=O)Cn3nc4c(cc3=O)CCCCC4)n[nH]2)cc1`, “inactive”.
`CC#CCn1cc2c3c(cccc31)[C@H](CC(C)C)N[C@H](C(=O)NCc1ccccc1OC)C2`: the Potency was 31.6 µM (active).
Regarding `COc1ccccc1-c1onc(C)c1C(=O)NCc1ccc(Cl)cc1`, the Potency result was “inactive”.
The result for `CCOCCN1C(=O)COC[C@@H]1[C@H](O)c1ccc(NC(=O)c2cnccn2)cc1` reads “inactive”.
Turning to `O=C(C1CCCC1)N1Cc2ccccc2CC2(CCCCN2CC2CCNCC2)C1` (stereo not given), the Potency is 17.8 µM (active).
The result for `CC1=C[C@@H](CN2CCC(O)CC2)[C@H](C(C)C)C[C@H]1Cc1nnc(-c2ccccc2F)o1` reads 112 µM (active).
Take `Cc1nn(-c2ccccc2)c2c1C(C(C)C)N(C1CN(C(=O)c3ccc(Cl)nc3)C1)C2=O` (stereo not given): the Potency result is “inactive”.
`Cc1cc(C(=O)N2CCn3nc(C(=O)Nc4ccccc4)cc3C2)cc(=O)[nH]1`: the Potency entry is “inactive”.
Under `COc1ccc(N2CCC(NS(=O)(=O)C3CC3)C2=O)cc1` (stereo not given) stands “inactive”; under `COCCOc1cc(=O)n2c(c1C(=O)NCc1ccccc1)CCOCC2`, “inactive”.
The result for `CN1[C@@H](CCC(=O)N2CCCC2)CNC(=O)[C@@H]2[C@H]1CCN2Cc1ccc(S(C)(=O)=O)cc1` reads “inactive”; that for `COc1ccc(C(=O)N2CCC(N3C[C@H](O)C[C@H]3C(=O)NC3CCCCC3)CC2)cn1`, “inactive”.
Under `COc1ccc(CNC(=O)c2c(C)sc3ccn(CC(C)C)c(=O)c23)cc1OC` stands “inactive”; under `CC1(C(=O)NCc2ccc3c(c2)OCO3)CCc2cnc(NCc3ccccc3)nc21` (stereo not given), 3.16 µM (active); under `COc1nccnc1NC1CCN(C(=O)NCc2ccccc2)CC1`, “inactive”.
For `O=C(NCC1CC1)c1ccc2nnc(CC3CC3)n2c1`, the Potency entry is “inactive”.
As to `O=C(c1ccoc1)N1CCCC(c2nc(CCOCC3CCCC3)no2)C1` (stereo not given), the Potency entry was “inactive”.
Under `CCCN1CCCC2(CCN(C(=O)C(=O)c3cccn3C)C2)C1=O` (stereo not given) stands “inactive”.
The result for `O=C(NCc1cccnc1)C1CCCN(c2cnn(Cc3ccccc3)c(=O)c2)C1` (stereo not given) reads “inactive”; that for `O=C1CCCN1CCCN1C(=O)[C@@H]2C[C@@H](O)CN2C2(CN(C3CCOCC3)C2)C1=O`, “inactive”.
For the compound `O=C(CCn1ccc(=O)[nH]c1=O)N1CCn2nc(Cc3ccccc3)cc2C1`, the Potency result was “inactive”.
As for `Cn1ccnc1C(=O)N1CCCCCCNC(=O)[C@@H]2C[C@@H](C(=O)N3CCc4ccccc4C3)C[C@@H]21`, the Potency entry was “inactive”.
Under `CNC(=O)c1cc(C)nc2onc(C3CCN(C(=O)C4CCCCC4)C3)c12` (stereo not given) stands “inactive”.
Under `COc1ccc(-c2[nH]ncc2CN2CCCC(C(=O)NCc3ccccc3)CCNC(=O)CC2)cc1` (stereo not given) stands “inactive”.
On to `O=C1CCCCC(CNC(=O)c2cc(F)ccc2F)N1` (stereo not given), for which the Potency entry was “inactive”.
For the compound `CC1=C[C@@H](CN(C)CCc2ccccn2)[C@H](C(C)C)C[C@H]1Cc1nnc(-c2ccccc2F)o1`, the Potency was 35.5 µM (active).
Consider `COc1ccccc1N1CCCc2ncc(C(=O)N3CCCC[C@@H]3c3ccccc3)cc21`, for which the Potency was 70.8 µM (active).
Under `Cc1ccccc1C(=O)N1CCC2(CC1)OCC(C(=O)N1CCOCC1)N2C(=O)c1cccc(F)c1` (stereo not given) stands “inactive”.
Consider `COc1ccc(-c2cccc(C(=O)N3CCC(NC(=O)c4ccc(C(F)(F)F)cc4)CC3)c2)nn1`, for which the Potency result is “inactive”.
As to `Cc1cc(C)cc(C(=O)NC2CCN(c3cnn(C)c(=O)c3)CC2)c1`, the Potency was 39.8 µM (active).
As for `COc1cc(NC(=O)Cn2nc3n(c2=O)CCCCC3)cc(OC)c1OC`, the Potency entry was “inactive”.
The result for `COc1ccc(C2Cn3cnc(-c4nc(-c5ccc(OC)cc5OC)no4)c3CO2)cc1` (stereo not given) reads 20 µM (active); that for `O=C(C1CCC1)N1CCC(C(=O)N2CCCC2c2ccco2)CC1` (stereo not given), “inactive”; that for `Cc1cc(C(=O)N2CCC(N3C(=O)C(O)C34CCCCC4)CC2)nn1C` (stereo not given), “inactive”.
Under `CC(=O)N1CCN(C(=O)c2cc(-c3cccc(F)c3)nc3c2cnn3C)CC1` stands “inactive”; under `O=C(C1CCCCN1Cc1ccc(-c2cccs2)cc1)N1CCOCC1` (stereo not given), “inactive”; under `C=CCN(C)C(=O)C[C@@H]1c2nc(NC(=O)c3ccc(C(C)(C)C)cc3)sc2C[C@@H]2[C@](C)(CO)[C@H](O)CC[C@]21C`, 28.2 µM (active).
